In all, about 340,000 compounds went through this assay and about 2,100 (0.62%) were called active.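 The calls were made as follows: active = first-screen hits whose inhibition reached a set limit at any dose in the follow-up dose series; inconclusive = inhibition above the set first-screen limit but never retested; inactive = the rest.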 Not all results are given here. Results with a measured potency or affinity are listed apart.
Target: Rac GTPase-activating protein 1 (Homo sapiens) (UniProt Q9H0H5)
Experiment: blockers of MgcRacGAP-driven Rac1 GTP hydrolysis – biochemical, ADP Hunter fluorescence, primary and confirmatory, confirmation (AID 624330);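 also: fluorescence reports GDP produced by GAP-driven GTP hydrolysis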
Conditions: MgcRacGAP-stimulated Rac1 GTP hydrolysis, at 30 µM, hits give high values, GST-tagged Rac1 F28L mutant substrate

Rac GTPase-activating protein 1 (Homo sapiens), sequence (Q9H0H5 whole entry, looked up): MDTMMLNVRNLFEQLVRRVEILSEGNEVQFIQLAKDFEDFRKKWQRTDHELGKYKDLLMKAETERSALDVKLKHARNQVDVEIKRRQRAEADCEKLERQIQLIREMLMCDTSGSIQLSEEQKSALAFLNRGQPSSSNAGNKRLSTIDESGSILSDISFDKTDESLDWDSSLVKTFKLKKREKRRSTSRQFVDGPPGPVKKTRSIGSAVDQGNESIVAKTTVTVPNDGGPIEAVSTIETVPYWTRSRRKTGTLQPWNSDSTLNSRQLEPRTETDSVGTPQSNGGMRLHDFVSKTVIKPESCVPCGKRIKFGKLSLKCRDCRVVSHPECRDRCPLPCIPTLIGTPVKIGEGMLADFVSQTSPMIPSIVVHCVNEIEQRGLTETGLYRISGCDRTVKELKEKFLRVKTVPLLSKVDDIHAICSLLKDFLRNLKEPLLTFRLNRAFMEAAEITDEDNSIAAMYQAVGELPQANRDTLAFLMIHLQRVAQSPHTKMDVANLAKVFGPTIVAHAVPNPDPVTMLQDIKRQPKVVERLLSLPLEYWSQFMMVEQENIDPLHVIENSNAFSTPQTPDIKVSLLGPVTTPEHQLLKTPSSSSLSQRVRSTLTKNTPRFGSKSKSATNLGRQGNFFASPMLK

inhibition, inactive:
Clc1ccccc1OCCCCn1ccnc1 -1.42%, Fc1ccccc1OCCCCN1CCCCC1 24.8%, Fc1ccccc1OCCCCCN1CCCC1 10.2%, C/C=C/c1ccc(OCCCCN2CCC(C)CC2)c(OC)c1 17.4%, C/C=C/c1ccc(OCCCCOc2ccc(OC)cc2)c(OC)c1 8.38%, CC1CN(C(=O)CCCN2C(=O)c3ccccc3C2=O)CC(C)O1 (stereo unspecified) -0.39%, Cc1ccccc1OCCCCCn1ccnc1 2.87%, CC1CN(CN2C(=O)c3ccccc3C2=O)CC(C)O1 (stereo unspecified) -0.88%, CCn1c2ccccc2c2cc(NC(=O)COC(=O)c3cc(S(N)(=O)=O)c(Cl)cc3Cl)ccc21 11.3%, O=C(Nc1nnc(C2CC2)s1)C1Cc2ccccc2CN1C(=O)c1ccco1 (stereo unspecified) 6.66%, c1cn(CCCNc2ncnc3nc[nH]c23)cn1 8.22%, CCCNC(=O)CNC(=S)N(Cc1ccccc1F)C1CCCCC1 8.76%, CCCN(CC(=O)Nc1ccc(F)c(F)c1F)C(=O)Cn1c(=O)cnc2ccccc21 5.6%, O=C(OCC(=O)N1CCc2ccccc2C1)c1c(F)cccc1Cl 4.76%, O=C1CN(C(=O)COC(=O)c2ccc(N3CCCCCC3)c([N+](=O)[O-])c2)c2ccccc2N1 13.5%, COc1ccc(NC(=O)CN(C)C(=O)Cn2c(=O)oc3ccccc32)cc1 3.28%, COc1cc(/C=C2/CC/C(=C/c3ccc(O)c(OC)c3)C2=O)ccc1O 22%, CCOc1cc(/C=C2\CCCC(C(=O)C(F)(F)F)=C2O)ccc1O 25.9%, CCOc1cc(/C=C2/C(=O)ON=C2C)ccc1O 21.6%, CCN1C/C(=C/c2ccc(OC)c(O)c2)C(=O)/C(=C/c2ccc(OC)c(O)c2)C1 8.1%, COc1ccc(/C=C2\CC/C(=C\c3ccc(OC)c(OC)c3)C2=O)cc1OC 4.49%, COc1cc(/C=C2/C(=O)CNC2=O)ccc1O 28.6%, COc1ccc(/C=C2\CN(Cc3ccccc3)C/C(=C\c3ccc(OC)c(O)c3)C2=O)cc1O 7.6%, CCOc1cc(/C=C2\CCn3c2nc2cc(Cl)ccc2c3=O)ccc1O 15.1%, O=C(CSc1nnc(NC(=O)c2ccccc2F)s1)NC1CC1 2.69%, NNC(=O)c1ncoc1-c1ccc(Cl)cc1 5.93%, C=CCN1CC2CC3(COc4cc(C)cc(C)c4)C=CC2(O3)C1=O (stereo unspecified) 14.1%, Cc1ccc(C(=O)OCC(=O)Nc2ccc(F)c(Cl)c2)o1 5.92%, COc1ccc(CNC(=O)C[C@H]2C[C@H](C(=O)N3CCOCC3)[C@@]3(C)c4[nH]c5cc(-c6ccco6)ccc5c4CCN3C2=O)cc1OC 15.1%, O=C(C=Cc1ccccn1)c1ccccc1 3.53%, CCO[C@@H]1OC(C(=O)N2CCOCC2)=C[C@H](c2ccc(Br)cc2)[C@H]1CCCO 9.4%, CC(C)CCNC(=O)C(c1ccncc1)N(C(=O)Cn1nnc(-c2ccc(F)cc2)n1)c1ccccc1F (stereo unspecified) 2.28%, CSc1ccccc1NC(=O)CSc1n[nH]c(C)c1[N+](=O)[O-] 8.49%, Nc1nonc1-n1nnc(C(=O)N/N=C/c2ccc(OCc3ccccc3F)cc2)c1CN1CCCCC1 -2.32%, CN1C(=O)/C(=C/c2ccc(O)c([N+](=O)[O-])c2)N(C)C1=S 12.6%, COc1cc(/C=C2/C(=O)N(C)C(=S)N2C)ccc1OCc1cccc(F)c1 8.12%, CCc1cc(=O)oc2c(C)c(OCC(=O)NCCCn3ccnc3)ccc12 5.6%, O=C(C[C@@H]1C[C@@H]2c3cc(NS(=O)(=O)c4ccc(F)cc4)ccc3O[C@@H]2[C@@H](CO)O1)NC1CCCCC1 7.42%, O=C(NCc1cccs1)c1nc2ncccn2n1 10.9%, CSc1cccc(NC(=S)N(CCC(C)C)C2CCN(C(C)C)CC2)c1 1.15%, COc1ccccc1-c1ccc(Nc2ccc(C(=O)N3CCOCC3)cc2)nn1 2.87%, CC(=O)c1ccc(Nc2ccc(-c3ccccc3C)nn2)cc1 2.32%, O=C(NCc1ccncc1)C(=O)N/N=C/c1cccnc1 -4.63%, Cc1ccc(O)c(CN(C)Cc2cc(C)ccc2O)c1 -9.02%, O=P(Cc1ccccc1O)(c1ccccc1)c1ccccc1 3.4%, COc1ccc(S(=O)(=O)NC(C)C(=O)Nc2cccc(C(C)=O)c2)cc1 (stereo unspecified) 8.82%, CCN(CC)CCn1c2ccccc2c2nc3ccccc3nc21 11.3%, CCc1cc2c(=O)c(-c3nc4ccccc4n3C)c(C)oc2c(CN(CC)CC)c1O 8.27%, O=C(c1cccnc1)N1CCN(S(=O)(=O)c2ccc(S(=O)(=O)N3CCCC3)cc2)CC1 2.14%, CCc1ccc(N(CC(=O)Nc2ccc(OC)cc2OC)S(C)(=O)=O)cc1 6.83%, Cc1cc(N2C(=O)C3C4CCC(C4)C3C2=O)no1 (stereo unspecified) -3.98%, O=C(CCCc1cccs1)N1CCN(S(=O)(=O)c2ccccc2Br)CC1 8.03%, CC(=O)NC(NC(=S)Nc1ccc(N=Nc2ccccc2)cc1)C(Cl)(Cl)Cl (stereo unspecified) 7.33%, COC(=O)C1CC(=O)N(c2ccc(C)cc2)C1 (stereo unspecified) 1.9%, COc1cccc(N2CC(NC(=O)c3ccc4ccccc4c3)CC2=O)c1 (stereo unspecified) 6.5%, COc1ccc(N2CC(C(=O)OCC(=O)c3ccc(C)cc3)CC2=O)cc1 (stereo unspecified) -1.09%, COC(=O)c1ccc(OC(=O)C2CC(=O)N(c3cccc(C)c3)C2)cc1 (stereo unspecified) -2.41%, O=C(COC(=O)c1ccccc1Cl)NCc1ccco1 6.58%, CC(C)=CCN1CCN(CCCn2cccn2)CC1CCO (stereo unspecified) 0.56%, CC(=O)Nc1ccc(S(=O)(=O)Nc2nccc(/C=C/c3ccc(Cl)cc3)n2)cc1 -0.65%, COCC1CCN(C(=O)c2cc(COc3ccc(OC)cc3Cl)on2)C1 (stereo unspecified) 10.9%, COC(=O)C1(Cc2ccc(O)cc2)OC(=O)C(O)=C1c1ccc(O)cc1 (stereo unspecified) 16.3%, Cc1ccc(S(=O)(=O)c2ccc(C)cc2)cc1 5.53%, CC(=O)Nc1ccc(S(=O)(=O)c2ccc(C)cc2)cc1 10.7%, COc1cc(C(=O)NCCC(=O)N2CCC3(CC2)NCCc2[nH]cnc23)cc(OC)c1OC 1.24%, CCC1CCCCN1C(=S)NC(=O)c1ccc(F)c(S(=O)(=O)N2CCOCC2)c1 (stereo unspecified) 0.38%, O=C(Cc1cscn1)c1ccc(O)cc1O 0.47%, Cc1nc(C/C(=N\Nc2ccccc2)c2ccc(O)cc2O)cs1 10.9%, Cc1nc(CC(=O)c2ccc(O)cc2O)cs1 -0.73%, Oc1ccc(/C(Cc2ccccn2)=N\Nc2ccccc2)c(O)c1 13.1%, C#CCOCCOCCOCCNc1nc(N2CCN(C(=O)CCCCCCCCCCNC(=O)[C@@H](CCC(=O)O)n3cc(CCCCCN)nn3)CC2)nc(N2CCN(C(=O)CCCCCCCCCCNC(=O)[C@@H](CCC(=O)O)n3cc(CCCCCN)nn3)CC2)n1 0.63%, CCn1c(C)nc2c(C)[n+](CC(=O)c3ccc(Br)cc3)ccc21 8.56%, CSc1nnc2ccc(-c3ccccn3)nn12 -3.72%, COc1ccc(NC2CCCN(C(=O)c3cccc(C)n3)C2)cc1OC (stereo unspecified) 26.1%, Oc1cccc(/C=N/Nc2ncnc3c2ncn3Cc2ccccc2)c1 15.2%, COc1cccc(/C=N/Nc2ncnc3c2ncn3Cc2ccccc2)c1O 7.53%, COc1cccc(C2C(C(=O)c3cccs3)=C(O)C(=O)N2CCN2CCOCC2)c1OC (stereo unspecified) 10.9%, Cc1cn([C@H]2C[C@H](O)[C@@H](CNCc3ccccc3)O2)c(=O)[nH]c1=O 7%, O=c1ccn([C@@H]2O[C@H](CNCC3=Cc4cc(O)ccc4OC3)[C@@H](O)[C@H]2O)c(=O)[nH]1 20%, COC(=O)c1ccc(CNC(=O)C2CCC(=O)N(CCc3ccccc3)C2)cc1 (stereo unspecified) 6.06%, Cn1c(=O)c([N+](=O)[O-])c(NCc2ccccc2Cl)c2ccccc21 8.45%, O=c1/c(=C\c2ccc(F)cc2)sc2n1CCCN=2 -5.16%, O=c1/c(=C\c2ccc3c(c2)OCO3)sc2n1CCCN=2 8.3%, O=c1/c(=C/c2ccc([N+](=O)[O-])cc2)sc2n1CCCN=2 9.61%, CN(C)c1ccc(/C=c2\sc3n(c2=O)CCCN=3)cc1 9.18%, COc1ccc(CCNS(=O)(=O)c2cn(C)c(=O)n(C)c2=O)cc1OC -1.5%, CCc1ccccc1NC(=O)NCc1ccccn1 7.56%, Cc1ccc(C)c2c1cc(C)c1nnc(SCC(=O)Nc3nc4c(s3)CCCC4)n12 6.82%, CC(=O)N1/C(=C/c2ccc(N(C)C)cc2)C(=O)c2ccccc21 10.6%, CN(C)c1ccc(/C=C2\CCCc3c2nc2ccccc2c3C(=O)O)cc1 28.8%, CN(C)c1ccc(/C=C/c2nc3ccccc3c(=O)n2-c2ccc(C(=O)O)cc2)cc1 21.8%, CCOC(=O)C1=NN(c2ccccc2)C(=O)/C1=C\c1ccc(N(C)C)cc1 14.6%, CN(C)c1ccc(/C=C2\SC(=O)N(CC(O)Cn3c4ccccc4c4ccccc43)C2=O)cc1 (stereo unspecified) 9.97%, CCOC(=O)CC1=NN(c2ccccc2)C(=O)/C1=C\c1ccc(N(C)C)cc1 12%, CN(C)c1ccc(/C=C2\CCCCC2=O)cc1 22%, CC1=NN(c2cccc(F)c2)C(=O)/C1=C/c1ccc(N(C)C)cc1 4.18%

From PubChem BioAssay AID624330 (Southern Research Specialized Biocontainment Screening …, 2012)
